Screening results from PubChem.
BoNT A protease = BoNT A light chain protease inhibition | multiplex microsphere protease substrate cleavage, flow cytometry | inhibition, % at 10 µM | hit rate 0.17% among 360,000 | AID 588499
Anthrax LF prot = blocks Bacillus anthracis lethal factor protease; hit rate 0.12% among 360,000; P15917; multiplex microsphere protease cleavage assay, LF; inhibition, % at 10 µM
Target sequence (P15917 whole entry, looked up): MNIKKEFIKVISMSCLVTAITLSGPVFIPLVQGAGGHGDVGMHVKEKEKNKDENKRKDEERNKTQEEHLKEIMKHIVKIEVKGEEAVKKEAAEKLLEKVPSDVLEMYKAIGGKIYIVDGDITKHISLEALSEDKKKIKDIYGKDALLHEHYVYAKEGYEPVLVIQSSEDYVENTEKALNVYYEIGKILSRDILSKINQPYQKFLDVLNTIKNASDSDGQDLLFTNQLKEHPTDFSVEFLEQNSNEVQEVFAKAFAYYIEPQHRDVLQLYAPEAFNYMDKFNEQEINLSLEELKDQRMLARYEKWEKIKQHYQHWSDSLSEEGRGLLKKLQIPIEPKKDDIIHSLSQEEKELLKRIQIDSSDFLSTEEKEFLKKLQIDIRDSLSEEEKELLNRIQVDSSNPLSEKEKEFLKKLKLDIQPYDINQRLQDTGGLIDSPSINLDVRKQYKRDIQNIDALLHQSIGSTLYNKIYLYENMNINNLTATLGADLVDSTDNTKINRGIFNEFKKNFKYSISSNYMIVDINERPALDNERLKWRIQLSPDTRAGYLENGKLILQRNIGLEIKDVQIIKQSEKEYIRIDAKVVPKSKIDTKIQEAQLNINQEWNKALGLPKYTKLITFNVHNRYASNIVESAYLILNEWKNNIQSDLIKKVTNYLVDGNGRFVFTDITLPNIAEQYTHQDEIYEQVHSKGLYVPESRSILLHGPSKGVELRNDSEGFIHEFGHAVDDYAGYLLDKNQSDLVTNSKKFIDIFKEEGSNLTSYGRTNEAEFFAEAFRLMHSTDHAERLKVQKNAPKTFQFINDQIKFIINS
BoNT F protease = BoNT F light chain protease inhibition; Multiplex microsphere protease cleavage assay, flow cytometry; inhibition, % at 10 µM; hit rate 0.22% among 360,000; in the data active means inhibition above about 35%, passing the limit was not always enough; inconclusive means no clear call, values can overlap the other calls
SARS 3CLpro inh = SARS-CoV 3CLpro protease inhibition. hit rate 0.14% among 290,000. inhibition, % at 6 µM. recombinant SARS-CoV 3CLpro, quenched FRET peptide cleavage. AID 1706. P0C6X7; in the data active means inhibition above about 12%
Bead autofluor = flagged as autofluorescent in microsphere protease counterscreen. compound autofluorescence counterscreen, microsphere flow cytometry; active compounds read high. fluorescence intensity (test concentration not listed). hit rate 3.1% among 360,000; in the data active means fluorescence intensity above about 16000; inconclusive means no clear call, values can overlap the other calls
Of the large screens only hits and unclear results are named; the others gave an inactive call. Shown are actives, neighbours in structure and some others; about 3.5% of the full set was active somewhere. Unless noted, no stated cut-off is given here; in the data, active means inhibition above about 30%; inconclusive means no clear call, values can overlap the other calls; inactive means below that.

COc1cc(C)c(CN2CCN(c3ccccc3)CC2)cc1C	Bead autofluor 17583
O=C(Cc1ccc(F)cc1)N1CCN=C1SCc1ccc([N+](=O)[O-])cc1	none
CC(C)(C)c1ccc(Oc2ccc(NC(=O)c3ccccc3C(=O)O)cn2)cc1	Anthrax LF prot inconclusive, BoNT F protease 48
O=C(CS(=O)c1ccc(C(F)(F)F)cc1[N+](=O)[O-])Oc1ccc(Cl)cc1 (configuration not stated)	Bead autofluor 22500
C=CCn1c(=S)sc2c(=O)[nH]cnc21	Anthrax LF prot 53, BoNT F protease inconclusive
COc1nn(CC(=O)N2N=C(C)CC2(O)C(F)(F)F)cc1[N+](=O)[O-] (configuration not stated)	Bead autofluor 24478
Cc1cc(C)n2c(SCC(O)=C(C#N)c3nc4ccccc4[nH]3)nnc2n1	none (no result: SARS 3CLpro inh)
CC1CCN(C(c2ccccc2)c2nnnn2C(C)(C)C)CC1 (configuration not stated)	none
O=S(=O)(Nc1ccc2c(c1)nc1n2CCOC1)c1ccc(Cl)cc1	Bead autofluor 22037
COc1c(/C=N/Nc2ccc(C(=O)O)cc2)c(CCN(C)C(C)=O)cc2c1OCO2	none
CN1CCCC(OC(=O)c2ccccc2Br)C1 (configuration not stated)	none
Cn1ncc2c(N3CCN(c4ccccc4F)CC3)ncnc21	BoNT A protease inconclusive, Bead autofluor 16585
COC(=O)c1cnn(C(=O)c2ccccc2Br)c1N	Bead autofluor 22952
Cc1ccc(C(O)c2ncc(-c3ccc(Cl)cc3)[nH]2)c(C)c1 (configuration not stated)	none (no result: SARS 3CLpro inh)
CCn1c(=O)[nH]c2cc(C(=O)N3CCN(c4ccccc4)CC3)ccc2c1=O	BoNT A protease inconclusive, Bead autofluor 22918
O=C(Nc1ccc(NS(=O)(=O)c2ccccc2)c(Cl)c1)c1ccccc1	none (no result: SARS 3CLpro inh)
CC1CCCCN1CC(=O)Nc1sccc1C#N (configuration not stated)	none
O=c1c(O)c(-c2cccs2)oc2ccc(Cl)cc12	BoNT A protease 35, Anthrax LF prot 32
CC1(C)NC(=O)N(CC(O)CN2C(=O)NC(C)(C)C2=O)C1=O	Bead autofluor 23204
COc1cc(OC)c(-c2c3cc(O)c(=O)cc-3oc3cc(O)c(O)cc23)cc1OC	none
Cc1c(C)c2ccc(OCC(=O)N3CCN(C(=O)C4COc5ccccc5O4)CC3)cc2oc1=O (configuration not stated)	none
O=C(NCc1cccs1)c1cccnc1C(=O)O	BoNT A protease inconclusive, Bead autofluor 17016
COc1nc(N/N=C/c2ccccc2F)nc(N2CCCCC2)n1	Bead autofluor 22376
CCOC(=O)C1=C(C)NC2=C(C(=O)CC(C)(C)C2)C1c1ccc(N(C)C)cc1 (configuration not stated)	Bead autofluor 24751
CCCCCCCCCCOC(=O)CCN1CC1	none (no result: SARS 3CLpro inh)
O=c1cc(-c2cccs2)oc2ccc(Cl)cc12	Bead autofluor 22409
COc1ccccc1C1C(C(N)=O)=C(C)Nc2ncnn21 (configuration not stated)	Bead autofluor 16247
COc1ccc(C(CC(=O)c2ccc3c(c2)OCO3)c2c(O)c3ccccc3oc2=O)cc1OC (configuration not stated)	none (no result: SARS 3CLpro inh)
COc1ccc(C(=O)c2cn[nH]c2-c2cc(Cl)ccc2O)cc1	Bead autofluor 16806
COc1ccccc1OCC(=O)Nc1ccc(Cl)cc1C(=O)c1ccccc1	Bead autofluor 23660
Cc1ccc(N2C(=O)N(CC(=O)Nc3cccc(C)c3C)C(=O)C2C)cc1 (configuration not stated)	none (no result: SARS 3CLpro inh)
CCOCCCNC(=O)c1ccc(N2CCCC2)c(NS(=O)(=O)c2ccc(C)cc2)c1	none
CNC(=S)N/N=C1\C(=O)c2cccc3cccc1c23	Bead autofluor 17615
O=C(C1CCCN(c2ncccn2)C1)N1CCc2ccccc21 (configuration not stated)	Bead autofluor 17813
O=c1c2ccc(Cl)cc2[nH]c(=S)n1Cc1cccnc1	Bead autofluor 21022
CC(C)CC(C(=O)NCC1CCCO1)N(C(=O)Cn1nnc(-c2ccc(F)cc2)n1)c1cccc(C(F)(F)F)c1 (configuration not stated)	BoNT A protease inconclusive, Bead autofluor 23362
COc1ccnc(N2CCN(c3ccc(Cl)cc3)CC2)c1C#N	none
CCC(C)NC(=O)c1ccccc1C(=O)NC(C)CC (configuration not stated)	Bead autofluor 24599
CCCn1nnnc1NCc1ccccc1OCC	BoNT F protease inconclusive
CCOCCCNC(=S)NCCc1ccccc1	none
CN(C)c1ccc(CN(C(=O)C2COc3ccccc3O2)C2CCS(=O)(=O)C2)cc1 (configuration not stated)	Bead autofluor 19479
COc1ccc(-n2nc(N)c3c(=O)oc(N(C)C)nc32)cc1	Bead autofluor 16554
COc1ccc(CC(=O)c2c(O)cc(O)cc2O)cc1OC	BoNT A protease inconclusive, Bead autofluor 22635
